Source: the supplement of paper PMC10849652
Of roughly 7,900 targets only a part is listed; those with a hit were picked by preference. About 0.6% of all pairs of compound and target were hits. Values without a mark were called inactive.

Key:
Assay in all cases: log2 fold change, soluble protein after heating vs DMSO (PISA); higher = thermal stabilisation; K562 cells, 10 uM, 30 min; active = over 0.2 and 3.5 SD of the protein, either way, in both replicates (recomputed)
ZEB2 = ZEB2 (UniProt O60315)
Method in brief: (§1)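 Values are thermal stability changes relative to control samples and are taken from duplicates. They are stated as log2 fold changes. Before quantification by TMTpro 16plex LC-MS/MS with equalised channel sums, K562 cells at 2×10^6 cells/mL were treated with 10 μM compound for 30 min, heated in aliquots for 3 min across 48°C-58°C, pooled, extracted in PBS with 0.5% NP-40 at 4°C, and centrifuged at 21,000xg for 90 min to give the soluble supernatant.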

ZER1 = ZER1 (UniProt Q7Z7L7)
Method in brief: as §1

ZFAND5 = ZFAND5 (UniProt O76080)
Method in brief: as §1

ZFAND6 = ZFAND6 (UniProt Q6FIF0)
Method in brief: as §1

ZFP91 = ZFP91 (UniProt Q96JP5)
Method in brief: as §1

ZFPL1 = ZFPL1 (UniProt O95159)
Method in brief: as §1

ZMAT2 = ZMAT2 (UniProt Q96NC0)
Method in brief: as §1

ZMYM1 = ZMYM1 (UniProt Q5SVZ6)
Method in brief: as §1

ZMYM3 = ZMYM3 (UniProt Q14202)
Method in brief: as §1

ZNF143 = ZNF143 (UniProt P52747)
Method in brief: as §1

ZNF217 = ZNF217 (UniProt O75362)
Method in brief: as §1

ZNF239 = ZNF239 (UniProt Q16600)
Method in brief: as §1

ZNF277 = ZNF277 (UniProt Q9NRM2)
Method in brief: as §1

ZNF579 = ZNF579 (UniProt Q8NAF0)
Method in brief: as §1

ZNF580 = ZNF580 (UniProt Q9UK33)
Method in brief: as §1

ZNF609 = ZNF609 (UniProt O15014)
Method in brief: as §1

ZNF622 = ZNF622 (UniProt Q969S3)
Method in brief: as §1

ZRANB2 = ZRANB2 (UniProt O95218)
Method in brief: as §1

ZNF511 isoform 1 = ZNF511 isoform 1 (UniProt Q8NB15)
Method in brief: as §1

ZNF512 = ZNF512 (UniProt Q96ME7)
Method in brief: as §1

ZNF512, sequence (Q96ME7 whole entry, looked up): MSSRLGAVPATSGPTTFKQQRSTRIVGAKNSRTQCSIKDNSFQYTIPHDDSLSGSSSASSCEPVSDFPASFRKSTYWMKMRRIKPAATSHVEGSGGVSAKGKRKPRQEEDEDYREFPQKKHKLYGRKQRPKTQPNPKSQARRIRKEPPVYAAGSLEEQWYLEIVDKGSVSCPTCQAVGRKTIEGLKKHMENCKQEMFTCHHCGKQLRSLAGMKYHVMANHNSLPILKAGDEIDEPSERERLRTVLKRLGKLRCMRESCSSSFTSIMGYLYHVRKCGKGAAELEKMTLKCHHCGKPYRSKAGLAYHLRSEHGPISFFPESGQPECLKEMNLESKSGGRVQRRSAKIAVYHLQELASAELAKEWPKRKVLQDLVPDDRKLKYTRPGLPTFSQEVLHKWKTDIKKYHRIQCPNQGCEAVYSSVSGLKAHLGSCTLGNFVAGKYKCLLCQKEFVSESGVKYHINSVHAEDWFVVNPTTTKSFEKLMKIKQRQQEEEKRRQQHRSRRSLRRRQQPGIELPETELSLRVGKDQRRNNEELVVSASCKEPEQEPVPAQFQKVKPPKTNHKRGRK
ZNF580, sequence (Q9UK33 whole entry, looked up): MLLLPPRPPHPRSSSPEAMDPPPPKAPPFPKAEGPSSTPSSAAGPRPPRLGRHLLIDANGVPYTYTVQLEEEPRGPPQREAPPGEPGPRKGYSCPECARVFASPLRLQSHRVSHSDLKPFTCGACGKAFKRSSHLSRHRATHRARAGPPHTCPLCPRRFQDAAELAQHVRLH
ZFP91, sequence (Q96JP5 whole entry, looked up): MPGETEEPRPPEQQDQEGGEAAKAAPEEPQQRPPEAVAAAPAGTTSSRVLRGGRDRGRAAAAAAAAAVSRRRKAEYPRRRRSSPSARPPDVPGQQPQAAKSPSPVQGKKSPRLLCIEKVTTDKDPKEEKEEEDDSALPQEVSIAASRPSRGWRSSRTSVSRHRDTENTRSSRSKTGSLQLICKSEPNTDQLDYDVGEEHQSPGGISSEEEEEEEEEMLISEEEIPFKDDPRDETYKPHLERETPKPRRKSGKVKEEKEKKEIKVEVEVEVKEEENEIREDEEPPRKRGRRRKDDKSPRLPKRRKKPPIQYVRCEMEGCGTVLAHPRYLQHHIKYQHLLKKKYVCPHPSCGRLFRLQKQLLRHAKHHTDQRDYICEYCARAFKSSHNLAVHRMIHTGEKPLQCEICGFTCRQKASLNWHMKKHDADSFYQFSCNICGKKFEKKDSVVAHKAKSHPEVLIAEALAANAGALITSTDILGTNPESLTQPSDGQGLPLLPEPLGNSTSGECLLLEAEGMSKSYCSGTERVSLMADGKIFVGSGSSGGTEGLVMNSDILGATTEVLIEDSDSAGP
ZNF239, sequence (Q16600 whole entry, looked up): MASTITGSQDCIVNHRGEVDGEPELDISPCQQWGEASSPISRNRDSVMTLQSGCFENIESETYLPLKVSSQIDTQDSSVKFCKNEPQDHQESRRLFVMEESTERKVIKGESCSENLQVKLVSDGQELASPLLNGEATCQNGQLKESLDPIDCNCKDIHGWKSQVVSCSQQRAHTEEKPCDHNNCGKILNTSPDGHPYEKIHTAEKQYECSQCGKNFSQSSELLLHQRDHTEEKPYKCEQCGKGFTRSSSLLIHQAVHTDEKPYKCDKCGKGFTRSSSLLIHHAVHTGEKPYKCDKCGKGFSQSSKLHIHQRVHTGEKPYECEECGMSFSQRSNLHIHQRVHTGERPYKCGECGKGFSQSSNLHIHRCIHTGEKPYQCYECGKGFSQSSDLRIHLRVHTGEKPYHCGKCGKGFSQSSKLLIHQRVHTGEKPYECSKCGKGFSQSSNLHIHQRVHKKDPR
ZER1, sequence (Q7Z7L7 whole entry, looked up): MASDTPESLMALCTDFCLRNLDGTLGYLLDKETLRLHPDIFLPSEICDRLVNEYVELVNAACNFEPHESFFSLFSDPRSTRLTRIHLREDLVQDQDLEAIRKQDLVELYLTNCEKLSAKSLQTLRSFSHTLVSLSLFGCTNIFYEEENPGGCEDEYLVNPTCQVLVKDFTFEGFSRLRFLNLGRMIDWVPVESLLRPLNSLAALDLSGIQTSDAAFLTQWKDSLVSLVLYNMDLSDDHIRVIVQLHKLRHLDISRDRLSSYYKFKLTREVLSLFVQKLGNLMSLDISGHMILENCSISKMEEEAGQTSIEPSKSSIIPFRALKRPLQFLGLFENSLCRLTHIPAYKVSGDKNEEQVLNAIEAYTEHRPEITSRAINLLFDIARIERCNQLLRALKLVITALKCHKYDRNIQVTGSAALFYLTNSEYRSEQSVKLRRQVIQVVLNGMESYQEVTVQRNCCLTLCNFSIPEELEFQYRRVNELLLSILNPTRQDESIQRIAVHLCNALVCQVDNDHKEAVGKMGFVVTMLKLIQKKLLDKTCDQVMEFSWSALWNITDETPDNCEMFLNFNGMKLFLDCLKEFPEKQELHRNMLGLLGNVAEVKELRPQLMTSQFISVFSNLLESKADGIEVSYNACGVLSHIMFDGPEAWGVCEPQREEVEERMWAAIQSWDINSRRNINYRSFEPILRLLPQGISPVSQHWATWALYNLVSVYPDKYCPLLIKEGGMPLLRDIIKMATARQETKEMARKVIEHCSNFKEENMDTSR
ZNF609, sequence (O15014 whole entry, looked up): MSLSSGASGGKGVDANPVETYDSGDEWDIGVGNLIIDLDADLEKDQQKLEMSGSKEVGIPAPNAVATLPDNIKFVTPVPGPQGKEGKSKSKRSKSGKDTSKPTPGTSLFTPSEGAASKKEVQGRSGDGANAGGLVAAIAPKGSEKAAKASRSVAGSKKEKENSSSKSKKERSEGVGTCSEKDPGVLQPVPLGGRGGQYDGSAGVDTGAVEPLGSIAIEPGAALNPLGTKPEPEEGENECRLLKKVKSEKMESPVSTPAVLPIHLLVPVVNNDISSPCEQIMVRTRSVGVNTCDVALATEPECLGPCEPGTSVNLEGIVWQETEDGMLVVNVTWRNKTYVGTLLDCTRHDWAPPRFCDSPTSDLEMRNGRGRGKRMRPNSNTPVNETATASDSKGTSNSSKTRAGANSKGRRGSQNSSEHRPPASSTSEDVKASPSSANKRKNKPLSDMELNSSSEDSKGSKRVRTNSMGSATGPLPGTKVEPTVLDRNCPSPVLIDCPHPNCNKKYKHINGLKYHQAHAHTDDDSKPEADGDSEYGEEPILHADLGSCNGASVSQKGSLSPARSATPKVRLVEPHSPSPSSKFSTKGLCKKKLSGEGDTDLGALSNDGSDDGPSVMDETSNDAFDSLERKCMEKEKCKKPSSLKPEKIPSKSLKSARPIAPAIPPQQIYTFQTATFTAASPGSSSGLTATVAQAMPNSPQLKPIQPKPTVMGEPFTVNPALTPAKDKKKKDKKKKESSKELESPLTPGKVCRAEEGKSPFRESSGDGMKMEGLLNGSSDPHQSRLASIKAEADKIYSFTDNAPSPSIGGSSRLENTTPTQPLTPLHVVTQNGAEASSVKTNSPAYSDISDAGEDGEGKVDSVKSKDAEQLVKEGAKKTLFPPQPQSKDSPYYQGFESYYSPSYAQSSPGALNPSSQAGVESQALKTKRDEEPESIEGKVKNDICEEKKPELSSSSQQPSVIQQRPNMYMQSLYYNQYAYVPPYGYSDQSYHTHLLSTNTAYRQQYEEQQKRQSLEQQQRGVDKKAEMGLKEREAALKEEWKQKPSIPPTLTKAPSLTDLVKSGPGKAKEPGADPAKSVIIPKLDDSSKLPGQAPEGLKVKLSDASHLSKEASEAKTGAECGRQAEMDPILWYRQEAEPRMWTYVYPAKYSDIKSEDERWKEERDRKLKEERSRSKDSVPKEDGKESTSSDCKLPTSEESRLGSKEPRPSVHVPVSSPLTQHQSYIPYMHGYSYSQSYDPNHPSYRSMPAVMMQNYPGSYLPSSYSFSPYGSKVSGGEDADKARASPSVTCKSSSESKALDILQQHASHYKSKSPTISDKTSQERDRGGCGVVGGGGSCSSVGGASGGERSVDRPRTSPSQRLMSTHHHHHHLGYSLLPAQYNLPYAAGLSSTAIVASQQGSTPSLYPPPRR
ZNF511 isoform 1, sequence (Q8NB15 whole entry, looked up, canonical isoform): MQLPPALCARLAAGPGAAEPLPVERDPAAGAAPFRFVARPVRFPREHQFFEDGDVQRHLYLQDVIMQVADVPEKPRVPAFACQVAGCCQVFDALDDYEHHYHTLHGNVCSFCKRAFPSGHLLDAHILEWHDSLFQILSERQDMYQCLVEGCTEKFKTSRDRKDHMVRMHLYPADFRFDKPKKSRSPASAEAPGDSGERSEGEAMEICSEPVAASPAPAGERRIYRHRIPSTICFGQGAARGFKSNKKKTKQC
ZFAND6, sequence (Q6FIF0 whole entry, looked up): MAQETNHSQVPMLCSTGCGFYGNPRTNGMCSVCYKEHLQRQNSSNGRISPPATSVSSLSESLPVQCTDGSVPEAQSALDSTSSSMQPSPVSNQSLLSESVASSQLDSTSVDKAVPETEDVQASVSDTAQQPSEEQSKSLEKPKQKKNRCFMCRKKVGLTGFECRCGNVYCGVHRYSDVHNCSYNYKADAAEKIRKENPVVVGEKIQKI
ZNF579, sequence (Q8NAF0 whole entry, looked up): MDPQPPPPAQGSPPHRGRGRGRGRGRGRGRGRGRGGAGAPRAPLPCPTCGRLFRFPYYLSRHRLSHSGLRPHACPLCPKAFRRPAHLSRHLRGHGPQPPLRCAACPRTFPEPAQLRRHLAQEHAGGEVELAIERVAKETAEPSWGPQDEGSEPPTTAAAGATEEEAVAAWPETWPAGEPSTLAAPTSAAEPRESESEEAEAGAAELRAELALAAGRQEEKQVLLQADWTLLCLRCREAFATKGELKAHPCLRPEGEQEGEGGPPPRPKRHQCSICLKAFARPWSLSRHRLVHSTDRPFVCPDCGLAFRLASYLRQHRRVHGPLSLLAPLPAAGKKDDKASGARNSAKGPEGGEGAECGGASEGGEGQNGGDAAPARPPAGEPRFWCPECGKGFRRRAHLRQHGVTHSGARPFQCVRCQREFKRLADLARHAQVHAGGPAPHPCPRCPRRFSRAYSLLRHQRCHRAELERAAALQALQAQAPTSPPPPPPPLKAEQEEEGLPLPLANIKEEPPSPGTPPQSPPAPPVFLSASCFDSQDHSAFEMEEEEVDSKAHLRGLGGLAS

Row | Compound | log2 fold change (ZEB2) | log2 fold change (ZER1) | log2 fold change (ZFAND5) | log2 fold change (ZFAND6) | log2 fold change (ZFP91) | log2 fold change (ZFPL1) | log2 fold change (ZMAT2) | log2 fold change (ZMYM1) | log2 fold change (ZMYM3) | log2 fold change (ZNF143) | log2 fold change (ZNF217) | log2 fold change (ZNF239) | log2 fold change (ZNF277) | log2 fold change (ZNF579) | log2 fold change (ZNF580) | log2 fold change (ZNF609) | log2 fold change (ZNF622) | log2 fold change (ZRANB2) | log2 fold change (ZNF511 isoform 1) | log2 fold change (ZNF512)
1 | CC(C)N(C[C@H]1O[C@@H](n2cnc3c(N)ncnc32)[C@H](O)[C@@H]1O)[C@H]1C[C@@H](CCc2nc3cc(C(C)(C)C)ccc3[nH]2)C1 [pinometostat] | 0.06 | 0.098 | -0.047 | -0.048 | 0.136 | -0.11 | -0.037 | 0.001 | -0.011 | 0.014 | 0.002 | -0.008 | 0.267 | 0.02 | -0.072 | 0.03 | 0.014 | 0.012 | – | –
2 | C[C@@H](N)c1ccc(C(=O)Nc2ccnc3[nH]ccc23)cc1 | – | -0.055 | -0.021 | 0.031 | 0.154 | -0.006 | -0.012 | 0.016 | 0.045 | -0.118 | -0.013 | 0.022 | 0.315 | 0.102 | – | 0.033 | 0 | -0.043 | -0.105 | 0.45
3 | Cn1cc(-c2ccc3c(c2)CCN3C(=O)Cc2cccc(C(F)(F)F)c2)c2c(N)ncnc21 | – | -0.021 | -0.02 | 0.067 | -0.161 | 0.049 | -0.023 | 0.07 | 0.053 | -0.129 | 0.142 | 0.306 | -0.163 | 0.059 | – | -0.041 | 0.067 | -0.013 | 0.01 | -0.86 (active)
4 | CO[C@H]1C[C@@H]2CC[C@@H](C)[C@@](O)(O2)C(=O)C(=O)N2CCCC[C@H]2C(=O)O[C@H]([C@H](C)C[C@@H]2CC[C@H](n3cnnn3)[C@H](OC)C2)CC(=O)[C@H](C)/C=C(\C)[C@@H](O)[C@@H](OC)C(=O)[C@H](C)C[C@H](C)/C=C/C=C/C=C/1C [zotarolimus] | – | -0.035 | -0.012 | -0.045 | -0.028 | 0.006 | -0.034 | -0.05 | 0.093 | 0.067 | -0.007 | -0.483 | -0.084 | 0.099 | – | -0.008 | -0.017 | -0.011 | 0.066 | -0.024
5 | Cc1cccc(CC(=O)N2CCc3c2ccc(-c2cn(C)c4ncnc(N)c24)c3F)n1 | – | 0.369 | -0.032 | -0.014 | -0.037 | -0.041 | -0.037 | -0.036 | -0.121 | 0.027 | 0.008 | 0 | 0.045 | -0.101 | -0.045 | -0.22 | -0.019 | -0.065 | – | –
6 | CN1CCN(c2nc(C3=C(c4c[nH]c5ccccc45)C(=O)NC3=O)c3ccccc3n2)CC1 [sotrastaurin] | -0.056 | 0.078 | 0.11 | 0.13 | 0.105 | 0.003 | -0.088 | 0.027 | 0.027 | -0.031 | -0.019 | 0.144 | – | 0.014 | 0.039 | 0.016 | 0.018 | -0.027 | 0.001 | –
7 | COc1cc(C(=O)O)ccc1NC(=O)[C@@H]1N[C@@H](CC(C)(C)C)[C@](C#N)(c2ccc(Cl)cc2F)[C@H]1c1cccc(Cl)c1F [idasanutlin] | – | -0.188 | 0.079 | -0.096 | 0.029 | -0.026 | 0.061 | 0.085 | 0 | 0.07 | -0.027 | -0.031 | -0.003 | -0.116 | – | 0.021 | -0.031 | 0.024 | 0.128 | 0.3
8 | NC(=O)c1cnc(N[C@@H]2CCCC[C@@H]2N)nc1Nc1cccc(-n2nccn2)c1 | – | -0.001 | 0.084 | 0.089 | -0.001 | 0.054 | 0.079 | -0.123 | 0.11 | -0.106 | -0.053 | -0.092 | 0.067 | 0.067 | – | 0.015 | -0.002 | 0.002 | -0.066 | -0.005
9 | c1cn2cc(-c3ccc4cn[nH]c4c3)nc(Nc3ccc(N4CCOCC4)cc3)c2n1 [entospletinib] | – | 0.036 | 0.128 | 0.019 | 0.011 | 0.034 | -0.116 | 0.174 | -0.043 | 0.015 | 0.011 | – | 0.031 | -0.14 | 0.004 | -0.111 | 0.021 | 0.037 | 0.1 | –
10 | O=C(CCCCCCC(=O)Nc1ccccc1)NO [vorinostat] | – | 0.055 | -0.047 | 0.04 | 0.013 | -0.053 | -0.019 | -0.02 | 0.073 | 0.037 | 0.056 | 0.275 | -0.022 | -0.032 | -0.064 | -0.128 | -0.049 | -0.03 | – | –
11 | C/C(=N\NC(=O)c1cccc(S(=O)(=O)N2CCOCC2)c1)c1cc(Cl)ccc1O | – | 0.019 | -0.018 | -0.075 | -0.069 | 0.099 | 0.001 | -0.174 | -0.004 | 0.127 | 0.074 | 0.019 | -0.031 | 0.147 | – | -0.048 | 0.015 | -0.067 | -0.402 (active) | -0.085
12 | CCn1cc(-c2ccnc3[nH]c(-c4cccc(CN(C)C)c4)cc23)c(-c2ccc(NC(=O)N(C)C)cc2)n1 | – | -0.16 | -0.017 | -0.009 | 0.07 | 0.032 | 0.022 | 0.141 | 0.018 | -0.102 | 0.036 | 0.095 | 0.01 | 0.091 | 0.092 | 0.097 | -0.077 | 0.022 | – | –
13 | CNc1nc(-c2ccc3c(N)n[nH]c3c2)cc(N2C[C@@H](C(=O)NC3CCCCC3)CC[C@H]2C)n1 | -0.09 | -0.245 | -0.072 | -0.017 | -0.007 | -0.031 | -0.058 | -0.021 | -0.004 | -0.118 | -0.183 | -0.055 | 0.11 | 0.089 | 0.128 | -0.004 | -0.019 | -0.066 | – | –
14 | CN1CC[C@H](c2c(O)cc(O)c3c(=O)cc(-c4ccccc4Cl)oc23)[C@H](O)C1 [alvocidib] | – | -0.131 | 0.041 | 0.028 | 0.108 | -0.038 | 0.047 | 0.016 | 0.14 | -0.125 | -0.164 | 0.226 | 0.169 | -0.034 | – | 0.077 | 0.085 | 0.068 | -0.143 | -0.002
